Experimental findings from PubChem BioAssay (NCATS) are described below.

Assay [1] deals with Zika virus NS2B-NS3 protease (unlinked complex). In words: Primary screen GU Rhodamine qHTS for Zika virus inhibitors: Unlinked NS2B-NS3 protease assay (AID 1347159). Note: % is set by controls: 0 for no effect and ±100 for the full control effect; nearly all actives have a fitted effect of over 60% in size. The following applies: Recombinant ZIKV NS2B-NS3 protease, Rhodamine110 substrate fluorescence; series mostly up to 107 µM. Summed up:
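Percent inhibition derives from the 15-min fluorescence change (ex 480, em 540 nm), normalized to no-enzyme and no-inhibitor wells. Reactions contained 25 nM NS2B-NS3 complex and 1.5 microM substrate in 10 mM Tris-HCl pH 8.0.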
(In general: Quantitative high-throughput screening tests each substance at several concentrations.)

Assay [2] has as its target Calcium and integrin-binding protein 1 (Homo sapiens) (UniProt Q99828). Put plainly: Primary qHTS for Identification of Calcium Integrin Binding Protein 1 (CIB1) Competitor (AID 1508620).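 Note: GST tagged CIB1 binding a fluorescein labelled alphaIIb integrin peptide tracer; top concentration of the series differs between compounds; % is set by controls: 0 for no effect and ±100 for the full control effect.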 The following applies: CIB1-GST / FITC-alphaIIb peptide fluorescence polarization; series mostly up to 114 µM. Summed up:
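Fluorescence polarization competition: CIB1-GST (1 uM final) preincubated with compound 15 min at room temperature, then FITC-labeled alphaIIb peptide (100 nM final) added for another 15 min. Polarization read at Ex 480/Em 540.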

Assay [3] in a line: Primary qHTS for inhibitors of nuclear receptor binding SET domain protein 2 (NSD2) in an isogenic RCH-ACV NSD2 p.E1099K mutant (9B) (AID 1645876). Note: potency is the fitted concentration of half-maximal effect; nearly all actives have a fitted effect of over 70% in size. As to conditions: RCH-ACV NSD2 E1099K (9B) viability, CellTiter-Glo, 72 h; series mostly up to 44.9 µM.
Assay [4] in a line: Primary qHTS for inhibitors of nuclear receptor binding SET domain protein 2 (NSD2) in an RCH-ACV wild type WT cells (2C) (AID 1645877). Note: potency is the fitted concentration of half-maximal effect; nearly all actives have a fitted effect of over 70% in size. As to conditions: RCH-ACV (leukaemia line) NSD2 WT (2C) viability, CellTiter-Glo, 72 h; series mostly up to 44.9 µM.
Assay [5] addresses Glutathione peroxidase 1 (Homo sapiens) (UniProt P07203). In words: Primary qHTS Assay for Inhibitors of Recombinant Selenoprotein Glutathione Peroxidase 1 (GPX1) (AID 1845191). Note: nearly all actives have a fitted effect of over 65% in size. As to conditions: recombinant GPX1, GR-coupled NADPH fluorescence, 15 min; series mostly up to 48.8 µM. Summed up:
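Recombinant GPX1 (10 nM final) was preincubated with compound for 30 min at room temperature, then reacted with 1 mM GSH, 0.5 mM CHP, 0.5 mM NADPH and 100 nM glutathione reductase; NADPH fluorescence (340/450 nm) was read at 0 and 15 min.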

Assay [6] addresses Phospholipid hydroperoxide glutathione peroxidase GPX4 (Homo sapiens) (UniProt P36969). Put plainly: Primary qHTS Assay for Inhibitors of Recombinant Selenoprotein Glutathione Peroxidase 4 (GPX4) (AID 1845192). Note: nearly all actives have a fitted effect of over 65% in size. The following applies: recombinant GPX4, GR-coupled NADPH fluorescence, 15 min; series mostly up to 50 µM. Summed up:
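GR-coupled readout: 100 nM GR, 1 mM GSH, 0.5 mM NADPH; NADPH fluorescence (ex 340/em 450 nm) read at t=0 and after 15 min RT. GPX4 200 nM, preincubated 30 min with compound; substrate 0.5 mM CHP.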

Assay [7] has as its target Luciferin 4-monooxygenase (Photinus pyralis) (UniProt P08659). In words: Primary firefly luciferase (FLuc) qHTS assay for identification of artifact compounds. (AID 1845220). Note: nearly all actives have a fitted effect of over 60% in size. The following applies: purified firefly luciferase, luminescence, 5 min; series mostly up to 54.1 µM. Summed up: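 In this counter-screen for luciferase artifacts, test compounds met substrate (10 uM each luciferin and ATP) before 10 nM enzyme started the reaction. Light output was measured 5 min later.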

The subject of assay [8] is Nanoluciferase (engineered Oplophorus gracilirostris luciferase). In words: Primary Nanoluciferase (NLuc) qHTS assay for identification of artifact compounds. (AID 1845222).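 Note: NLuc secreted into diluted conditioned medium of S16 cells; 0% = DMSO and -100% = no enzyme.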 As to conditions: NLuc-conditioned medium, Nano-Glo luminescence, 5 min; series mostly up to 54.1 µM. Summed up: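 Using secreted nanoluciferase in S16 culture medium (0.22 um filtered, 1:55 dilution), compounds were preincubated 15 min at RT. Signal was generated with Nano-Glo reagent (1:100) over 5 min.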

The nature of assay [9]: Primary redox qHTS assay for identification of artifact compounds. (AID 1845223).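 Note: 0% = DMSO and 100% = reference compound.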 As to conditions: Amplex Red/HRP redox cycling with DTT, fluorescence; series mostly up to 53.8 µM. Summed up: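 Amplex Red (25 uM) and HRP (250 mU/mL) in HBSS, with compounds for 15 min, then 250 uM DTT for 30 min, room temperature, dark. Fluorescence 525/598 nm read; normalized to DMSO and 10 uM DA3003; Hill fit.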

The subject of another assay is HeLa. In words: Primary qHTS to identify gynecologic anti-cancer compounds using libraries of approved drugs and bioactive compounds (AID 1345084). Note: nearly all actives have a fitted effect of over 55% in size. Note: potency is the fitted concentration of half-maximal effect. The following applies: Gynecologic cancer cell panel viability, ATPlite luminescence, 48 h; series mostly up to 57.5 µM. Summed up: (§1)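 In this quantitative HTS, cell killing is estimated from loss of ATP-dependent luciferase light. Cells see five compound concentrations over a 48 h exposure.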

The subject of the next assay is Hek293T. Described as above. The following applies: Gynecologic cancer cell panel viability, ATPlite luminescence, 48 h, control line for the selectivity index; series mostly up to 57.5 µM. Summed up: as §1
In general terms: ATP-based viability assays read luminescence as a measure of living cells.

In a further assay the test system is JEG-3. Described as above. The following applies: Gynecologic cancer cell panel viability, ATPlite luminescence, 48 h; series mostly up to 57.5 µM. Summed up:
as §1

The next assay concerns OV90. Described as above. The following applies: Gynecologic cancer cell panel viability, ATPlite luminescence, 48 h; series mostly up to 57.5 µM. Summed up: as §1
The next assay deals with Tov112D. The description is as above. The following applies: Gynecologic cancer cell panel viability, ATPlite luminescence, 48 h; series mostly up to 57.5 µM. Summed up:
as §1

Assay [10] can be described thus: P-glycoprotein substrates identified in KB-8-5-11 adenocarcinoma cell line, qHTS therapeutic library screen (AID 1346987). Note: potency is the fitted concentration of half-maximal effect; nearly all actives have a fitted effect of over 65% in size. As to conditions: KB-8-5-11 (P-gp overexpressing) viability, CellTiter-Glo, 72 h; series mostly up to 44.5 µM. Summed up: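 KB-8-5-11: colchicine-selected sub-line of KB-3-1 over-expressing P-gp; assay medium lacked colchicine. 72 h drug exposure at 37 degree C, CellTiter-Glo.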

In assay [11] the test system is Zika virus NS2B-NS3 protease (linked construct). In words: Primary screen NINDS Rhodamine qHTS for Zika virus inhibitors (AID 1347160). Note: % is set by controls: 0 for no effect and ±100 for the full control effect; nearly all actives have a fitted effect of over 55% in size. As to conditions: purified NS2B-NS3 protease, Rhodamine110 substrate fluorescence; series mostly up to 57.1 µM. Summed up:
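In 10 mM Tris-HCl pH 8.0 containing 0.01% Tween 20, linked NS2B-NS3 protease (25 nM final) is exposed to test compounds for 15 min. Cleavage of 1.5 microM Rhodamine110 substrate is tracked by fluorescence over 15 min.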

Assay [12] can be described thus: qHTS drug screen for cell cycle checkpoint inhibitors in PARPi-resistant BRCA-mutant ovarian cancer cell lines. (AID 1963452; calls by dose curve). As to conditions: PEO1/OlaR viability, CellTiter-Glo luminescence, 96 h, stronger effect = lower value. Summed up: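 PEO1, PEO4 and PEO1/OlaR ovarian cancer cells, 600 per well, exposed 96 h at 37C to a dilution series. Viability read by CellTiter-Glo luminescence, normalized to DMSO and empty wells; activity summarized as Z-AUC.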

Values joined by “and” are separate entries in the source; they are usually repeats but may differ in a detail not shown here. Equal entries are not always repeated. Results filed as inconclusive are left out. Active and inactive are the calls of the source. Unless noted, calls come from the whole dose curve; as a rule, active = well fitted curve in the direction sought with a large enough effect; inconclusive = small, poorly fitted or top-dose-only effect, or another doubt; inactive = no such curve, though single readings can be large; an effect the other way counts as inactive or inconclusive.

Phospholipid hydroperoxide glutathione peroxidase GPX4 (Homo sapiens), sequence (P36969 whole entry, looked up): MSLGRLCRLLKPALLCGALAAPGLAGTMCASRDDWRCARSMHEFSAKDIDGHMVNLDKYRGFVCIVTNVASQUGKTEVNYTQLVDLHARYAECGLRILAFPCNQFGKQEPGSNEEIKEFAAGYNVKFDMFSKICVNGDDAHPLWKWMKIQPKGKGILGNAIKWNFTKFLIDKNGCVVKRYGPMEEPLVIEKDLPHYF
Calcium and integrin-binding protein 1 (Homo sapiens), sequence (Q99828 whole entry, looked up): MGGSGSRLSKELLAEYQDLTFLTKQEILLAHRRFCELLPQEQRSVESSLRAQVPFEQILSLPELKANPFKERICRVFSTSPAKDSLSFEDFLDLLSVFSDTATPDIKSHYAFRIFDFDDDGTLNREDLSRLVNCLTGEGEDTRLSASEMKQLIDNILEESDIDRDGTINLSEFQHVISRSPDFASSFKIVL
Glutathione peroxidase 1 (Homo sapiens), sequence (P07203 whole entry, looked up): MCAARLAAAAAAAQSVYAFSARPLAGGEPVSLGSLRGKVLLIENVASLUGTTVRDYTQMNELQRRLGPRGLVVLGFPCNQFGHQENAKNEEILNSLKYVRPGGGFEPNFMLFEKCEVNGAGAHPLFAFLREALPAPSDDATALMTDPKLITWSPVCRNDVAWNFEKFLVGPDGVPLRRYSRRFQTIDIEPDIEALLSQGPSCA

`O=C(Nc1ncc(SCCN2CCCC2)s1)C1(c2ccc(S(=O)(=O)C3CC3)cc2)CC1C1CCCCC1` (configuration not stated): the Potency result in assay [1], in assay [5], in assay [6], in assay [7], in assay [8] and in [9] was “inactive” each time. Further, the Potency result in the assay on HeLa, in the assay on Hek293T, in the assay on JEG-3, with OV90 and with Tov112D was “inactive” throughout. For the same compound, the outcome in assay [2] was inactive. In addition, the results for the Potency in assay [3] and in [4] were 16.3 µM (active) and 12.9 µM (active), respectively.
For `N#Cc1cccc(C#N)c1-c1nc2c3ccccc3c3cc(Cl)ccc3c2[nH]1`, the Potency in assay [10] was 23.1 µM (active); in assay [3] it was 10.3 µM (active); in [4], 10.3 µM (active). Besides, the Potency result (in assay [1]; in assay [11]; in assay [6]; in assay [7]; in [8]; in the assay on Hek293T) was “inactive” in each case. For the same compound, the Potency result in the assay on JEG-3, in the assay on OV90 and in the assay with Tov112D was “inactive” in each case. In assay [2], the result was inactive.
With `COc1ccccc1-c1c[nH]c2ncc(-c3cncc(C(=O)N(C)C)c3)cc12`, the Potency result (in assay [1]; in assay [5]; in assay [6]; in [7]; in assay [8]; in the assay with JEG-3) was “inactive” each time. Also, the Potency entry in the assay on OV90 is “inactive”. Moreover, the outcome in assay [2] was inactive.
With `OC(CNCCc1c[nH]c2ccccc12)Cn1c2ccccc2c2ccccc21` (configuration not stated), the Potency in assay [10] was 16.4 µM (active); in [3], 5.15 µM (active); in assay [4], 4.59 µM (active). For the same compound, the Potency result in assay [1], in assay [11], in assay [5], in [6], in assay [7] and in [8] was “inactive” each time. For the same compound, the Potency entry (in assay [9]; in the assay with HeLa; in the assay with Hek293T; in the assay on JEG-3; with OV90; in the assay on Tov112D) was “inactive” throughout. In addition, the outcome in assay [2] was inactive.
Take `COc1ccc2c3ccnc4ccc(=O)n(c2c1)c43`: the Potency entry in assay [1], in assay [11], in assay [5], in assay [6], in [7] and in assay [8] was “inactive” each time. In addition, the Potency result (in assay [9]; in the assay with JEG-3; in the assay on OV90) was “inactive” each time. In assay [2], the outcome was inactive. For the same compound, the Potency in the assay on HeLa was 14.1 µM (active).
With `FC(F)(F)c1ccc(CNc2ccc(Cc3c[nH]c4ncccc34)cn2)cc1`, the Potency result in [1], in assay [11], in assay [5], in assay [6], in assay [7] and in assay [8] was “inactive” throughout. The Potency result (in assay [9]; in the assay with JEG-3; in the assay with OV90) was “inactive” each time. In assay [2], the result was inactive. The Potency in assay [3] is 16.3 µM (active) and 10.5 µM (active); in [4], 14.5 µM (active) and 8.33 µM (active). The figures for the Z-AUC in assay [12], in [12] (measured here: PEO1 parental Z-AUC) and in assay [12] (measured here: PEO4 Z-AUC) were -0.674 (inactive), -1.25 and -0.926, respectively.
